Records with an inconclusive call do not appear. Active and inactive are the calls of the source. Unless noted, calls come from the whole dose curve; as a rule, active = well fitted curve in the direction sought with a large enough effect; inconclusive = small, poorly fitted or top-dose-only effect, or another doubt; inactive = no such curve, though single readings can be large; an effect the other way counts as inactive or inconclusive. Where a SMILES comes first, the peptide text is derived from it. [ ]: non-standard residue; d: D form. ξ: configuration not given here. ξLac(3-iPr) = CC(C)CC(O)C(=O)O; NMeV = CN[CH](C(=O)O)C(C)C; NMeA = CN[CH](C)C(=O)O; βAla = NCCC(=O)O
What was measured:
[1] = test system: Zika virus NS2B-NS3 protease (unlinked complex); test: Primary screen GU Rhodamine qHTS for Zika virus inhibitors: Unlinked NS2B-NS3 protease assay (AID 1347159); note: nearly all actives have a fitted effect of over 60% in size; note: potency is the fitted concentration of half-maximal effect
Method in brief: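 Noncovalent NS2B hydrophilic domain/NS3 protease complex (25 nM final) in 10 mM Tris-HCl pH 8.0, 0.01% Tween 20, preincubated 15 min with compounds (up to 114 microM), then 1.5 microM Rhodamine110 substrate. Fluorescence change over 15 min fitted to 4-parameter Hill.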

[2] = Primary qHTS for inhibitors of nuclear receptor binding SET domain protein 2 (NSD2) in an isogenic RCH-ACV NSD2 p.E1099K mutant (9B) (AID 1645876); note: nearly all actives have a fitted effect of over 70% in size; note: potency is the fitted concentration of half-maximal effect
[3] = test system: KB-3-1; test: Cytotoxic Profiling of Annotated Libraries Using Quantitative High-Throughput Screening (AID 1296008); settings: Five cell lines viability, CellTiter-Glo ATP luminescence, 48-72 h; max response: stronger effect = lower value; note: nearly all actives have a fitted effect of over 60% in size; note: potency is the fitted concentration of half-maximal effect; for max response: % is set by controls: 0 for no effect and ±100 for the full control effect
Method in brief: (§1)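 Cells exposed to compounds for 48 or 72 hr at 37 degrees Celsius. Viability read as ATP-coupled luminescence with CellTiter-Glo after 10 min at room temperature.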

[4] = test system: HACAT; test: qHTS assay to identify novel small-molecules to repurpose for Merkel cell carcinoma treatment (AID 1296009); settings: MCC and control cell lines, CellTiter-Glo viability, 72 h; at 44.8 µM (top of the series) unless noted; note: nearly all actives have a fitted effect of over 60% in size
Method in brief: (§2)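 Cells were treated for 72 hr at 37 degree celsius with compounds in 8- or 11-point dose response. Viability was read by CellTiter-Glo luminescence, normalized to no-cell (cytotoxicity) and DMSO controls.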

[5] = test system: HeLa; test: Primary qHTS to identify gynecologic anti-cancer compounds using libraries of approved drugs and bioactive compounds (AID 1345084); settings: Gynecologic cancer cell panel viability, ATPlite luminescence, 48 h; series mostly up to 57.5 µM; note: nearly all actives have a fitted effect of over 55% in size; note: potency is the fitted concentration of half-maximal effect; for activity change, negative = cytotoxicity: % is set by controls: 0 for no effect and ±100 for the full control effect
Method in brief: (§3)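 ATP-based viability (ATPlite), 1,000 cells/well, 16 h pre-incubation, 48 h compound at 37 C, 5% CO2, 15 min RT before read.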

[6] = test system: SKOV3; test: as above; settings: Gynecologic cancer cell panel viability, ATPlite luminescence, 48 h; series mostly up to 57.5 µM
Method in brief: as §3

[7] = P-glycoprotein substrates identified in KB-8-5-11 adenocarcinoma cell line, qHTS therapeutic library screen (AID 1346987); note: nearly all actives have a fitted effect of over 65% in size; note: potency is the fitted concentration of half-maximal effect; for activity change, negative = cytotoxicity: % is set by controls: 0 for no effect and ±100 for the full control effect
Method in brief: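 KB-8-5-11, a colchicine-selected P-gp-overexpressing KB-3-1 subline, was grown without colchicine for the assay. Cells were seeded at 500 cells/well, dosed in concentration-response and incubated 72 h at 37 degree C, 5% CO2. Viability was read by CellTiter-Glo luminescence.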

[8] = Primary qHTS for inhibitors of nuclear receptor binding SET domain protein 2 (NSD2) in an RCH-ACV wild type WT cells (2C) (AID 1645877); note: nearly all actives have a fitted effect of over 70% in size; note: potency is the fitted concentration of half-maximal effect
[9] = qHTS drug screen for cell cycle checkpoint inhibitors in PARPi-resistant BRCA-mutant ovarian cancer cell lines. (AID 1963452; calls by dose curve; note: potency is the fitted concentration of half-maximal effect); settings: PEO1/OlaR viability, CellTiter-Glo luminescence, 96 h; for Z-AUC: stronger effect = lower value
Method in brief: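 PEO1, PEO4 and PEO1/OlaR ovarian cancer cells, 600 per well, exposed 96 h at 37C to a dilution series. Viability read by CellTiter-Glo luminescence, normalized to DMSO and empty wells; activity summarized as Z-AUC.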

[10] = test system: HEK293; test: Cytotoxic Profiling of Annotated Libraries Using Quantitative High-Throughput Screening (AID 1296008); settings: Five cell lines viability, CellTiter-Glo ATP luminescence, 48-72 h; max response: stronger effect = lower value; note: nearly all actives have a fitted effect of over 60% in size; note: potency is the fitted concentration of half-maximal effect; for max response: % is set by controls: 0 for no effect and ±100 for the full control effect
Method in brief: as §1

[11] = molecular target: Cytochrome P450 2D6 (Homo sapiens) (UniProt P10635); test: Cytochrome P450 family 2 subfamily D member 6 (CYP2D6) small molecule antagonists: luciferase biochemical (cell-free) qHTS assay (AID 1645840; active = well fitted curve in the direction sought with a large enough effect in the repeat runs; an effect the other way counts as inactive or inconclusive; note: nearly all actives have a fitted effect of over 55% in size; note: potency is the fitted concentration of half-maximal effect)
Method in brief: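 P450-Glo luminescent screen: recombinant CYP2D6 enzyme–proluciferin substrate mix preincubated with compound 10 min at room temperature, then NADPH regeneration added for 1 h at room temperature. Detection reagent added for 20 min; luciferin light read as relative luminescence units.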

[12] = molecular target: Cytochrome P450 2C9 (Homo sapiens) (UniProt P11712); test: Cytochrome P450 family 2 subfamily C member 9 (CYP2C9) small molecule antagonists: luciferase biochemical (cell-free) qHTS assay (AID 1645842; active = well fitted curve in the direction sought with a large enough effect in the repeat runs; an effect the other way counts as inactive or inconclusive; note: nearly all actives have a fitted effect of over 55% in size; note: potency is the fitted concentration of half-maximal effect)
Method in brief: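 Luminescence, after 20 min with luciferin detection reagent, reflected CYP2C9 turnover during a 1 h NADPH-driven reaction at 37C. Enzyme-substrate mix contained 0.4% bovine serum albumin and was preincubated with compound 10 min at room temperature.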

[13] = P-glycoprotein substrates identified in KB-3-1 adenocarcinoma cell line, qHTS therapeutic library screen (AID 1346986); note: nearly all actives have a fitted effect of over 60% in size
Method in brief: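 KB-3-1 parental and colchicine-selected P-gp-overexpressing KB-8-5-11 cells (colchicine omitted during assay), 500 cells/well, dosed in dose-response for 72 h at 37 °C; CellTiter-Glo luminescence. Cytotoxic: curve class -1.1 to -2.4, max response >50%, AC50 < 10 uM.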

[14] = test system: NIH3T3; test: qHTS assay to identify novel small-molecules to repurpose for Merkel cell carcinoma treatment (AID 1296009); settings: MCC and control cell lines, CellTiter-Glo viability, 72 h; at 44.8 µM (top of the series) unless noted; note: nearly all actives have a fitted effect of over 60% in size
Method in brief: as §2

[15] = measured here: PEO1 parental Z-AUC

Cytochrome P450 2D6 (Homo sapiens), sequence (P10635 whole entry, looked up): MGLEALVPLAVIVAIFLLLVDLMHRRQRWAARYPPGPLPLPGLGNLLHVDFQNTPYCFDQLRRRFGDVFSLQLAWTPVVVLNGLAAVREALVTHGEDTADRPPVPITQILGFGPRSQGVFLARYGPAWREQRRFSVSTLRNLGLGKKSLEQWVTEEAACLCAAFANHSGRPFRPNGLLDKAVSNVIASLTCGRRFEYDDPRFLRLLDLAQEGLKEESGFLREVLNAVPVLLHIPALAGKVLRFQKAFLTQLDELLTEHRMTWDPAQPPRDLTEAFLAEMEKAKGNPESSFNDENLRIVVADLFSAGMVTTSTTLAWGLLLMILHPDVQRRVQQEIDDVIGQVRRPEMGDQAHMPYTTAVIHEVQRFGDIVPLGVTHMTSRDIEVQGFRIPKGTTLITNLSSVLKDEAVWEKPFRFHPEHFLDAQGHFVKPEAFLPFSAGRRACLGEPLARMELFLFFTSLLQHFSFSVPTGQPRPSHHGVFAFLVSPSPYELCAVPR
Cytochrome P450 2C9 (Homo sapiens), sequence (P11712 whole entry, looked up): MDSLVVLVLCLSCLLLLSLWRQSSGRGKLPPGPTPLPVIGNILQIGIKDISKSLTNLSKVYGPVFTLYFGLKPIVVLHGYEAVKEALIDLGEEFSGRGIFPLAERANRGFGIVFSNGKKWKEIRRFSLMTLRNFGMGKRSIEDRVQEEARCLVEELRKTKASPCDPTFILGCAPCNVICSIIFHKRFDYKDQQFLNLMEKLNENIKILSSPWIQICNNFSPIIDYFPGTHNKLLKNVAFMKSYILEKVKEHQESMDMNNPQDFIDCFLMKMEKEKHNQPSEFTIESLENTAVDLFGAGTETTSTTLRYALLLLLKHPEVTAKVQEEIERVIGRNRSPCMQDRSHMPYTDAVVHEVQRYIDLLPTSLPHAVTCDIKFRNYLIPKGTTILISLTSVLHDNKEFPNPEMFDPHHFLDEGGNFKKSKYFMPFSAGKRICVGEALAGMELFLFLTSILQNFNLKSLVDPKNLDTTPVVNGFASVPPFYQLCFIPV

CCC1(O)CCC2C3CCC4=CC(=O)CCC4C3CCC21CC (stereo not given)
inactive: Potency [1] | max response [3] -10.9% | outcome [4] | Potency [5] | Potency [6]
active: Potency [2] 20.5 µM

COc1ccc(CC2C(=O)NC(C)C(=O)N(C)C3Cc4ccc(cc4)Oc4cc(ccc4OC4OC(CO)C(O)C(O)C4O)CC(C(=O)NC(C)C(=O)NC(CCC(=O)O)C(=O)N2C)N(C)C3=O)cc1 (stereo not given)
inactive: activity change, negative = cytotoxicity [7] -22.7% [at 9.29 µM] | max response [3] -29.6% | outcome [4] inactive [at 9.27 µM] | activity change, negative = cytotoxicity [5] -13.7% [at 11.6 µM]
active: Potency [2] 5.48 µM

C/C(=C\c1csc(C)n1)[C@@H]1C[C@@H]2O[C@@H]2CCC[C@H](C)[C@H](O)[C@@H](C)C(=O)C(C)(C)[C@@H](O)CC(=O)O1
inactive: Potency [1]
-2.36: Z-AUC ([9]; measured here: PEO4 Z-AUC)
-2.45: Z-AUC [9, 15]
active: Potency [7] 0.0058 µM | Potency [2] 0.0372 µM | Potency [8] 0.0263 µM | Potency [9] 0.0087 µM | Potency [10] 0.0065 µM | Potency [3] 0.0082 µM

N#Cc1ccccc1-c1cc(-c2ccccn2)cn(-c2ccccc2)c1=O
inactive: Potency [11] | Potency [2] | Potency [8] | max response [3] -4.86% | Potency [5] | Potency [6]
active: Potency [12] 13.5 µM

CC(C)=CCC[C@]1(C)C=Cc2c(O)c3c(c(CC=C(C)C)c2O1)O[C@]12C(=C[C@@H]4CC1C(C)(C)O[C@@]2(C/C=C(/C)C(=O)O)C4=O)C3=O
active: Potency [7] 4.11 µM | Potency [1] 2.82 µM | Potency [2] 0.578 µM | Potency [8] 0.365 µM | Potency [10] 0.731 µM | Potency [5] 5.01 µM

C/C=C(\C)C(=O)O[C@@H]1[C@@H](C)[C@]2(O)C3C=C(C)C(=O)[C@@]3(O)CC(CO)=C[C@H]2C2C(C)(C)[C@@]21OC(=O)C(C)CC (stereo not given in full)
inactive: Potency [13] | Potency [7] | Potency [1] | outcome [3] | outcome [4] inactive [at 17.4 µM] | outcome [14] inactive [at 17.4 µM] | Potency [6]

NNC(=O)c1nn(Cc2ccc(Cl)cc2Cl)c2ccccc12
inactive: Potency [7] | Potency [5]

Cc1ccc(-n2nccn2)c(C(=O)N2CCN(c3nc4cc(Cl)ccc4o3)CCC2C)c1 (stereo not given)
active: Potency [11] 16.9 µM | Potency [12] 1.34 µM | Potency [2] 16.3 µM
inactive: outcome [4] | outcome [14] | Potency [5]

C[C@]12CC[C@H](O[C@@H]3O[C@H](CO)[C@@H](O)[C@H](O)[C@H]3O)CC1CC[C@@H]1C2CC[C@]2(C)[C@@H](C3=CC(=O)OC3)CC[C@]12O (stereo not given in full)
inactive: Potency [1] | outcome [14] inactive [at 17.4 µM]
active: Potency [7] 6.32 µM | Potency [2] 2.52 µM | Potency [8] 3.17 µM | Potency [10] 3.17 µM | Potency [5] 10 µM | Potency [6] 8.91 µM

CN(CC[C@H](N)CC(=O)N[C@H]1C=C[C@@H](n2ccc(N)nc2=O)O[C@@H]1C(=O)O)C(=N)N
inactive: activity change, negative = viability loss [2] -2.6% [at 9.23 µM] | activity change, negative = cell killing [8] 0.799% [at 9.23 µM] | outcome [10] | outcome [4] inactive [at 9.27 µM] | activity change, negative = cytotoxicity [5] 9.86% [at 11.6 µM]

COc1cc2c(cc1O)C1(C)CCC(O)C(C)(C)C1CC2=O (stereo not given)
inactive: Potency [13] | Potency [7] | Potency [1] | Potency [2] | max response [10] -7.2% | outcome [4] | outcome [14] | Potency [5] | Potency [6]

CCCCCn1cc(C(=O)C2C(C)(C)C2(C)C)c2ccccc21
inactive: Potency [7] | Potency [11] | Potency [2] | Potency [8] | outcome [4]

C=C1[C@@H](O)[C@]2(O)OC[C@]34C2[C@]2(C)C(C[C@H]3OC(=O)[C@H](O)[C@@]14O)C(C)=CC(=O)[C@H]2O (stereo not given in full)
active: Potency [2] 4.47 µM | Potency [8] 3.17 µM
inactive: Potency [7] | Potency [1] | Potency [5] | Potency [6]

CCCCn1cc(C(=O)c2cccc3ccccc23)c2ccccc21
inactive: Potency [7] | Potency [1] | Potency [11] | Potency [12] | Potency [2] | Potency [8] | max response [3] -16.1% | outcome [4] | Potency [5] | Potency [6]

CC1CCCCCC(=O)c2c(O)cc(O)cc2CC(=O)O1 (stereo not given)
inactive: Potency [7] | Potency [1] | max response [3] -18.6% | outcome [4] | Potency [5] | Potency [6]

COC[C@]12CN(C)C3C4[C@H](OC)[C@H]1C3(C(OC)C[C@H]2O)[C@H]1C[C@@]2(O)[C@H](OC(=O)c3ccccc3)[C@@H]1[C@]4(O)[C@@H](O)[C@@H]2OC (stereo not given in full)
inactive: Potency [7] | Potency [1] | Potency [2] | max response [3] -0.453%

C[C@@H]1Cc2c(Cl)cc(C(=O)N[C@@H](Cc3ccccc3)C(=O)O)c(O)c2C(=O)O1
active: Potency [2] 8.98 µM | Potency [8] 6.36 µM
inactive: Potency [1] | outcome [4] | Potency [5] | Potency [6]

C[C@H]1CN(Cc2ccc(CC(=O)N3CCC(Nc4cccc(F)c4)CC3)cc2)CCN1
active: Potency [11] 12 µM | Potency [10] 18.4 µM
inactive: Potency [1] | max response [3] -18.3% | Potency [5] | Potency [6]

OC(CNc1ccccc1)Cn1c2ccc(Br)cc2c2cc(Br)ccc21 (stereo not given)
active: Potency [11] 16.9 µM
inactive: max response [3] -15.3% | Potency [5] | Potency [6]

COc1ccc(C(C)(C)C)cc1CN[C@H]1C2CCN(CC2)[C@H]1C(c1ccccc1)c1ccccc1
inactive: Potency [1] | Potency [5] | Potency [6]
active: Potency [7] 18.4 µM | Potency [11] 2.68 µM | Potency [2] 6.49 µM | Potency [8] 6.49 µM | Potency [10] 10.3 µM

CCC(C)C1NC(=O)C2CCCN2C(=O)C(CC(C)C)OC(=O)CCNC(=O)C(C)N(C)C(=O)C(C(C)C)N(C)C1=O (stereo not given) (cyclo([ξLac(3-iPr)]PI[NMeV][NMeA][βAla]); configuration not given here)
inactive: Potency [7] | Potency [1]
active: Potency [2] 2.71 µM | Potency [8] 1.92 µM

CC(C)(O)/C=C/C(=O)[C@](C)(O)[C@H]1[C@H](O)C[C@@]2(C)[C@@H]3CC=C4[C@@H](C[C@H](O)C(=O)C4(C)C)[C@]3(C)C(=O)C[C@]12C
inactive: Potency [1]
active: Potency [7] 0.448 µM | Potency [2] 0.252 µM | Potency [8] 0.142 µM | Potency [10] 0.709 µM | Potency [3] 0.448 µM | Potency [5] 2.51 µM | Potency [6] 0.794 µM

CCOC(=O)C1(CCc2ccccc2)CCN(Cc2ccc(NC(C)=O)cc2)CC1
inactive: Potency [1] | max response [3] -17.7% | Potency [5] | Potency [6]
active: Potency [11] 2.13 µM

Cc1ncc(OC[C@@]2(c3cccc(F)c3)C[C@H]2C(=O)Nc2ccc(F)cn2)c(C)n1
0.108: Z-AUC ([9]; measured here: PEO4 Z-AUC)
-0.55: Z-AUC [9, 15]
inactive: Potency [2] | Z-AUC [9] -0.208 | max response [10] 4.45% | outcome [4] | outcome [14]

C[C@]12CC[C@H](OC3OC(CO)C(O)C(O)C3OC3OC(CO)C(O)C(O)C3O)C[C@@H]1CC[C@@H]1C2CC[C@]2(C)[C@@H](C3=CC(=O)OC3)CC[C@]12O (stereo not given in full)
inactive: Potency [1] | max response [3] 6.08% | outcome [14] inactive [at 17.4 µM] | Potency [5] | Potency [6]
active: Potency [2] 4.3 µM
